# Compound activity: PubChem BioAssay, National Center for Advancing Translational Sciences (NCATS)
# D1 potentiator = potentiators of human D1 dopamine receptor. HEK293 TREx D1 cells, calcium flux, dopamine EC20 potentiation. potentiation, % at 10 µM. P21728. actives 0.036% (n = 360,000); in the data active = potentiation above about 30%; also: 0% is about no effect
# Target sequence (P21728 whole entry, looked up): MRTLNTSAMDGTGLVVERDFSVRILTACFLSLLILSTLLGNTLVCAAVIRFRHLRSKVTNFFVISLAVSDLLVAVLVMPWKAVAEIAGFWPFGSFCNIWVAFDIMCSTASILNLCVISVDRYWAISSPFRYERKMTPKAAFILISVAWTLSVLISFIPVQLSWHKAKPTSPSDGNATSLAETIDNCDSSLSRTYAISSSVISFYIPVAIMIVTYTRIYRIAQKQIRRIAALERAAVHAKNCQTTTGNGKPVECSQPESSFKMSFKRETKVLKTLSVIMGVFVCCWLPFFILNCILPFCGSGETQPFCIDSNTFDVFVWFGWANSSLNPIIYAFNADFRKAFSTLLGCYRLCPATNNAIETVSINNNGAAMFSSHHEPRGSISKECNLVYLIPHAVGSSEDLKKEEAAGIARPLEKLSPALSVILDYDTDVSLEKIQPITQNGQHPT
# D1 agonist = activates the human D1 dopamine receptor | P21728 | activation, % at 2 µM | actives 1% (n = 360,000) | HEK293 T-REx D1 cells, calcium flux, agonist mode; in the data active = activation above about 30%; also: 0% is about no effect
#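 Agonism was scored from calcium flux recorded over 180 s (1 read/s) after pintool compound addition, following a 10-cycle baseline. Cells were inducible force-coupled HEK293 TREx D1, plated overnight at 30 C and loaded with no-wash calcium dye.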
# D3 antag = blocks the human D3 dopamine receptor | P35462 | D3R cells, DiscoveRx beta-arrestin luminescence, antagonist mode; stronger effect = lower value | max response, negative = inhibition, % | actives 2.5% (n = 360,000); in the data active = max response below about -50%; inconclusive = no clear call, values can overlap the other calls; also: % is scaled to controls: 0 for no effect and ±100 for the full control effect
#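 Cells plated overnight at 1500 cells/well, then exposed to library compounds with dopamine controls for 90 minutes at 37 degrees C. DiscoveRx reagent added for 30–60 minutes at room temperature; luminescence read, quantitative HTS format.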
# D3 ag = D3 dopamine receptor (human) agonism; D3R DiscoveRx beta-arrestin cells, luminescence, 90 min; actives 0.58% (n = 410,000); max activation, %; in the data active = max activation above about 30%; also: 0% is about no effect
#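 Cells at 1500/well, incubated overnight, then treated with pinned compounds (dopamine as control) for 90 min at 37 degrees C. DiscoveRx reagent added for 30 - 60 minutes at room temperature; luminescence read.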
# D1 antagonist = antagonists of human D1 dopamine receptor | P21728 | HEK293 TREx D1 cells, calcium flux, dopamine EC80; stronger effect = lower value | activity change, negative = inhibition, % at 10 µM | actives 3.2% (n = 360,000) | AID 504652; in the data active = activity change below about -30%; also: % is scaled to controls: 0 for no effect and ±100 for the full control effect
#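 Calcium flux readout: force-coupled, inducible Hek293 Trex D1 line, cells induced overnight at 30 C with tetracycline, dye-loaded 30–90 min at RT. Antagonism scored against EC80 dopamine challenge given 180 s after compound.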
# Numbers without * were called inactive; ? = inconclusive; . = no result given. Shown are actives, neighbours in structure and some others; about 6% of the full set was active somewhere.
SMILES,D1 potentiator,D1 agonist,D3 antag,D3 ag,D1 antagonist
COC(=O)[C@@]12C[C@@H](CC(=O)NCc3ccc(OC)c(OC)c3)C(=O)N(Cc3cccc4ccccc34)C1=CCC(C)(C)C2,.,.,-18.7,-7.2,.
O=c1cn[nH]c2ccc(Br)cc12,.,.,-16.8,4.6,.
Cc1cc2nc3c(=O)n(CCc4ccccc4)c(=O)[nH]c3nc2cc1N,3.2,352.3*,14.2,-16.6,3.4
COc1cc(C(=O)N2CCN(C/C=C/c3ccccc3)CC2)cc(OC)c1OC,-1.6,0.2,28.9,33.2*,0.9
COc1ccc([C@]23Cc4cc(OC)c(OC)cc4C(O2)C2=C(CCCC2=O)O3)cc1,-3.2,-0.1,.,.,5.8
CC(C)Cn1c(N)c(C(=O)CSc2nc3ccccc3n2C)c(=O)n(C)c1=O,2.3,5.3,-53.8*,11.4,-25.6
CC1CC(OCC(O)CN2CCOCC2)CC(C)(C)C1 (centres undefined),3.1,8.6,6.2,-4.1,3.4
COc1ccc(S(=O)(=O)N2CCCC(C(=O)NCc3ccncc3)C2)cc1Cl (centres undefined),-1.1,14.2,-71.0*,-1.1,4.5
Cc1ccc(N2CCC3CC2c2cc(-c4ccc(C(F)(F)F)cc4)ccc23)cc1 (centres undefined),.,.,-13.1,4.6,.
CCOC(=O)Cc1c(C)nc2cc(-c3ccc(C(C)(C)C)cc3)nn2c1C,-5.7,1.1,.,13.4,-39.1*
COc1ccc(CCNC(=O)CSc2ccc3ccccc3c2)cc1OC,9.2,2.2,12.3,-22.8,17.5
N=c1n(CC(=O)c2ccc(Br)s2)c2ccccc2n1Cc1ccccc1,-3.0,48.7*,19.0,-9.0,-20.5
CCOCCOc1cccc(C(=O)NC(c2ccccc2)c2ccccc2)c1,-3.2,7.1,21.7,3.1,4.1
O=C(CSc1nccc(=O)[nH]1)Nc1ccc(Oc2ccccc2)cc1,-9.6,2.2,7.2,4.5,-57.0*
Cc1[nH]n(-c2ccccc2)c(=O)c1N=Nc1ccccc1O,-3.9,32.0*,-22.8,5.1,-16.8
CC1(Br)C(Sc2ccccc2[N+](=O)[O-])=Nc2ccccc21 (centres undefined),.,.,-50.7*,-13.3,.
COc1cccc(-c2nn(C)c3sc(C(=O)NCc4ccc(C)cc4)cc23)c1,1.9,7.3,?,-23.7,-5.7
O=C(NCCCOc1cccc(CN2CCCCC2)c1)c1ccc(Cl)c(Cl)c1,-3.5,3.9,-98.3*,-37.7,-5.5
Cc1cc2c(s1)c1cnn(Cc3cc(Cl)ccc3F)c(=O)c1n2C,-0.5,0.1,.,.,-11.7
CSc1nsc(SCC(=O)Nc2ccccc2C(=O)O)n1,-7.5,0.9,30.0,17.2,-0.6
Cc1cccc(NC(=S)N/N=C2\CC(C)(C)Oc3ccc(O)cc32)c1,-1.6,2.1,-27.0,-1.3,-5.3
Oc1c(C=Nc2ccccc2)sc2ccccc12,-0.3,1.1,-19.2,-6.3,0.5
CSc1cccc(NC(=S)N(CCCN2CCCC(C)C2)Cc2cccs2)c1 (centres undefined),-15.6,4.9,-103.6*,-14.0,18.8
Cc1ccc(N(CC(=O)NC(C)(C)C)C(=O)CCC(=O)Nc2ccccn2)cc1,.,.,10.7,-5.2,.
CC(C)(C)OC(=O)NCCc1nc(NC(=O)OCc2ccccc2)sc1C(=O)O,.,.,21.9,4.4,.
SMILES,D1 potentiator,D1 agonist,D3 antag,D3 ag,D1 antagonist
Cc1ccc(C(NC(=O)C2CCN(CCCOc3ccccc3)CC2)c2ccccn2)cc1 (centres undefined),.,.,-114.9*,-12.2,.
COc1ccc(CN2CCN(Cc3ccccc3C(F)(F)F)CC2)c(OC)c1,-12.5,9.0,?,-36.1,-25.9
CC(=O)c1ccc(OCCCC(=O)Nc2cc(S(=O)(=O)N(C)C)ccc2C)cc1,-4.7,8.8,3.1,-15.2,-14.5
Cc1cccc2c1NC(=O)C2=O,.,.,-13.4,-20.7,.
O=C(c1ccc(NS(=O)(=O)c2ccccc2)cc1)N1CCCC1,-1.0,1.5,21.0,-3.9,-19.5
O=C(NCCc1nc2ccccc2n1Cc1ccccc1F)c1ccc(F)cc1,-4.3,9.6,.,-6.1,-35.8*
Cc1nnc(NC2CCCCC2)[nH]c1=O,-2.0,2.7,19.5,-1.1,-3.1
O=C(c1ccco1)[C@@H]1[C@@H]2C(=O)N(c3ccc(Br)cc3)C(=O)[C@@H]2C2c3ccccc3C=CN21 (some centres undefined),-4.5,10.0,-56.8*,-8.7,-17.6
COc1ccc(-c2noc(-c3ccccc3C(=O)NCC3CCCO3)n2)cc1 (centres undefined),0.5,-0.6,-3.6,-3.1,3.9
COc1ccc(Br)cc1CNc1ccc(O)cc1,-0.5,1.7,-66.4*,-2.5,25.7
CCCCCCNCc1cccc(Br)c1,-5.1,27.5,-81.4*,-31.5,3.0
COc1ccccc1S(=O)(=O)N1CCN(S(=O)(=O)c2ccccc2C#N)CC1,17.6,2.0,21.1,9.8,-2.0
CC(C)(C)c1ccc(C(=O)CS(=O)(=O)c2ccccc2)cc1,-6.0,5.6,0.0,-5.6,-38.1*
COC(=O)[C@]1(Cc2ccccc2)N[C@H](CN(C)C(=O)Nc2ccc(OC)cc2)[C@@H]2C(=O)N(C)C(=O)[C@@H]21,.,.,-52.7*,3.7,.
CCOc1ccc(-c2cc(C(=O)NCc3ccc(C)cc3)c3ccccc3n2)cc1,-2.8,0.4,.,1.7,3.5
FC(F)C(F)(F)c1cc(-c2ccccc2)n[nH]1,-5.0,42.8*,-8.7,-5.7,4.3
CCc1nc(NCC2CCCO2)c(C#N)c2c1COC(C)(C)C2 (centres undefined),-2.1,1.2,19.7,8.1,-34.9*
CN(CCCNC(=O)c1ccc(CS(=O)c2ccc(Br)cc2)o1)Cc1ccccc1 (centres undefined),-2.6,1.0,13.4,-8.3,-7.0
N#Cc1ccccc1OCCCN1CCC(Cc2ccccc2)CC1,-5.0,13.3,-109.3*,-4.3,-10.9
COc1ccc(OC)c(NC(=O)c2c(NCc3ccc(C)o3)sc3c2CCCCC3)c1,-4.8,-1.1,.,-8.1,-0.6
O=C(CN1CCNCC1)N1CCOCC1,.,.,21.0,5.9,.
CC(=O)c1c(C)[nH]c(C(=O)Nc2cccc(C(F)(F)F)c2)c1C,-10.5,14.1,0.0,-27.8,-33.5*
COc1ccc(OCc2cc(C(=O)N(Cc3nccn3C)C(C)C)no2)c2ccccc12,2.8,5.9,-12.2,-0.9,-5.4
Cc1nc2c(=O)n(C)c(=O)[nH]c2n1Cc1ccccc1,-4.3,4.7,-61.5*,-2.5,0.2
CCN(C(=O)CCS(=O)(=O)c1cc2[nH]c(=O)c(=O)[nH]c2cc1C)c1ccccc1,-0.7,-0.1,.,-9.0,-79.7*
CCn1c(SCC(=O)N/N=C/C=C\c2ccco2)nc2ccccc21,-5.5,2.6,-27.9,-0.4,-34.8*
Fc1cccc(CCN2CCNC[C@H]2Cc2cccc3ccccc23)c1,-2.8,40.4*,26.7,19.9,8.7
COc1ccc(CNC(=O)c2cc3cc(OC)ccc3oc2=O)cc1,2.0,6.7,3.1,-4.9,2.8
CN(C)CCNc1oc(-c2ccc(COc3ccc(Cl)cc3)o2)nc1C#N,-1.1,24.2,.,-12.2,-7.8
